Only some compounds are listed: those with a hit (about 7.4% of all), similar ones and a draw of the others.
FLuc modulator: firefly luciferase modulation, counter-screen for miR-21 project | P08659 | purified FLuc, Km substrates, luminescence inhibition | Potency, µM (top dose mostly 57.5 µM), for inactives: at the highest dose activity change, negative = inhibition, hits mostly inhibitors | 6.9% of 360,000 active | AID 588342;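 further: plate controls were vehicle for no effect and reference inhibitor for full effect; nearly all actives have a fitted effect of over 55% in size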
Target sequence (P08659 whole entry, looked up): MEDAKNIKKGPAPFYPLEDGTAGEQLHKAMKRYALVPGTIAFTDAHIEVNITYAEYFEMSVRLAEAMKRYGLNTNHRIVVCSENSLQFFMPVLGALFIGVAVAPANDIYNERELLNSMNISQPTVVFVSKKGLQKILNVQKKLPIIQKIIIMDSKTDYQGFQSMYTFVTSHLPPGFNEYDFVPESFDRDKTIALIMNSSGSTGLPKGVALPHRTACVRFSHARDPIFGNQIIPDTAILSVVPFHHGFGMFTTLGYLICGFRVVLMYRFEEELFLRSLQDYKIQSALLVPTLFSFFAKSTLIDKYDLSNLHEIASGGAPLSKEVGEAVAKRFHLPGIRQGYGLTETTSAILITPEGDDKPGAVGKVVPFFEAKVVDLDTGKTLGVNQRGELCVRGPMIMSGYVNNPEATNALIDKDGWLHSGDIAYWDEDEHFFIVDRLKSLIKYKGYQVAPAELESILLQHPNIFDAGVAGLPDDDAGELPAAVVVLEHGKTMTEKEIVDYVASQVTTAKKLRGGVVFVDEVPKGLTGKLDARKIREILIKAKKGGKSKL
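Purified P. pyralis luciferase, 10 nM final, with Km-level 10 uM D-luciferin and 10 uM ATP in 50 mM Tris acetate pH 7.5, 10 mM Mg acetate, 0.01% Tween-20, 0.05% BSA; 6-point qHTS titration about 60 µM downward; luminescence read.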
SMN2 splice up: increases expression of the SMN2 splice variant. HEK293 SMN2-luciferase splicing reporter, luminescence, 30-36 h. 2.8% of 210,000 active. Potency, µM (titrated, usually from 46.1 µM), without a hit: at the top dose activity change, positive = activation, actives largely listed as activators; further: % of control where 0% means no effect; nearly all actives have a fitted effect of over 55% in size
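HEK293 cells carry an SMN2 […]–luciferase reporter in which exon 7 inclusion puts luciferase in frame. Cells were plated 10-12 h before compound addition, then incubated 30-36 h at 37C. ONE-Glo luminescence was read; sodium butyrate at 4.5 mM final served as control.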
Rab9 prom act: activates the Rab9 promoter. Huh7 Rab9 promoter-luciferase reporter, luminescence, 24 h. Potency, µM (titrated, usually from 9.22 µM), inactives show at the top dose activation, negative = inhibition, actives largely listed as activators. 2.8% of 320,000 active; further: % of control where 0% means no effect; nearly all actives have a fitted effect of over 60% in size
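Huh7 reporter line, Rab9 promoter upstream of luciferase. Compound exposure 24 h at 37 °C in reduced-serum medium with 10% FBS. Read-out: luminescence.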
p53 reactivation: re-activators of mutant p53 | Potency, µM (doses to about 92.2 µM), without a hit: at the top dose activity change, positive = activation, hits mostly activators | H1299 p53-A138V BP100-luciferase reporter, luminescence, 24 h | 0.063% of 320,000 active; further: % of control where 0% means no effect; nearly all actives have a fitted effect of over 45% in size
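p53-null H1299 cells stably carrying temperature-sensitive p53-A138V and a BP100-luciferase reporter were pinned with compounds (4-point, 1:5 series) and held 24 hrs at 37 deg C. Luminescence was read 10 min after detection reagent.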
NPC1 promoter act: activators of NPC1 promoter; Huh7 NPC1 promoter luciferase reporter, 24 h; Potency, µM (titrated, usually from 9.22 µM), without a hit: at the top dose activation, actives largely listed as activators; 2.4% of 320,000 active; AID 485313; further: % of control where 0% means no effect; nearly all actives have a fitted effect of over 60% in size
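Huh7 reporter cells (NPC1 promoter driving luciferase) are dosed with compound for 24 h at 37 °C, 5% CO2; luciferase detection reagent is then added and luminescence measured after 10 min at ambient temperature.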
ELG1 genotox: inducers of genotoxicity in HEK293T ELG1-luciferase cells; HEK293T ELG1-luciferase reporter, luminescence, 16 h; 1.3% of 330,000 active; AID 504466; Potency, µM (highest dose often 46 µM), without a hit: at the highest dose activity change, positive = activation, actives largely listed as activators; further: % of control where 0% means no effect; nearly all actives have a fitted effect of over 60% in size
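DMSO vehicle served as control against compound-treated ELG1-luciferase HEK293T cells; exposure lasted 16 hr at 37 °C and 5% CO2, followed by ONE-Glo luminescence detection after 30 min.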
Active calls of the source: *; ? = inconclusive; . = no result given; [ ] = remark or other dose. The call rests on the fitted dose curve; in most records, active means well fitted curve in the direction sought with a large enough effect; inconclusive means small, poorly fitted or top-dose-only effect, or another doubt; inactive means no such curve, though single readings can be large; an effect the other way counts as inactive or inconclusive. Potency means the concentration at half of the fitted maximal effect.

SMILES	FLuc modulator	SMN2 splice up	Rab9 prom act	p53 reactivation	NPC1 promoter act	ELG1 genotox
Cc1ccc(Sc2ccc(C=C3C(=O)N(C)C(=O)N(C)C3=O)o2)cc1	15µM*	-3%	25%	10%	1%	6%
[N-]=[N+]=[N-]	.	-5%	.	.	.	.
CC(C)(C)c1ccc(OCCON2C(=O)CCC2=O)c(Cl)c1	15µM*	-6%	0%	-4%	-9%	?
N=C(N)n1cc(/C=N\N=C(N)N)cn1	.	-21%[9.22 µM]	.	.	.	.
O=C1NC(=O)C(=Cc2ccc(-c3cc(Cl)ccc3[N+](=O)[O-])o2)C(=O)N1	15µM*	-7%	-1%	13%	-4%	15%
Cc1cc(C(=O)N=Nc2c(O)n(C)c3ccccc23)c(C)o1	2.7µM*	7.1µM*	3.5µM*	?	2.5µM*	7.3µM*
O=c1[nH]c(O)c(N=Nc2ccc(S(=O)(=O)N3CCOCC3)cc2)c(=O)[nH]1	-2%	14%	1%	12%	-3%	-1%
OCC[n+]1c2ccccc2nc2ccc(N3CCOCC3)cc21	27µM*	.	-4%	-14%	-3%	-10%
Cc1cccc(N2CCc3c2nc2ccccc2c3N)c1	21µM*	-5%	7%	-1%	24%	-18%
COC(=O)C(O)(c1ccc(NC(=O)c2cccs2)cc1)C(F)(F)F (centres undefined)	15µM*	.	?	3%	26%	17%
COc1cc2c(cc1OC)[C@]13CC[N@+]4(C)CC5=CCO[C@H]6CC(=O)N2[C@@H]1C6[C@@H]5C[C@]34O (some centres undefined)	.	-2%[9.22 µM]	.	.	.	.
COc1ccc(OCCOc2cccc(C=C3C(=O)NC(=O)NC3=O)c2)cc1	8.5µM*	.	0.11µM*	.	0.32µM*	1%
Oc1cc(Cl)cc(Cl)c1	.	-7%	.	.	.	.
O=S(=O)(Nc1nccs1)c1ccc([As](=O)(O)O)cc1	.	4%[9.22 µM]	.	.	.	.
O=C1NC(=O)N(c2ccc(F)cc2)C(=O)/C1=C/c1ccsc1	19µM*	9%	-1%	2%	5%	2%
COc1ccccc1N=Nc1ccc(N)c(C)c1	15µM*	.	11%[1.84 µM]	-3%	26%	?
CC(C)(C)C(=O)c1cn(CC(=O)NCc2ccco2)c2ccccc12	?	14µM*	3.2µM*	7%	?	?
O=C1NC(=O)N(c2cccc(Br)c2)C(=O)/C1=C/c1ccsc1	17µM*	.	-7%	6%	-2%	0%
COc1ccc2c(c1)NP(=S)(Oc1ccccc1)N2 (centres undefined)	6.7µM*	.	0%	?	19%	?
CC(Cc1ccccc1)NC(=O)c1ccc(N)cc1 (centres undefined)	21µM*	.	3.5µM*	.	3.2µM*	?
CC(Cc1ccccc1)NC(=O)C(c1ccc(N)cc1)c1ccc(N)cc1 (centres undefined)	1%	.	5%	.	1%	1%
CCCCCCOc1ccc(CN2CCN(C)CC2)cc1	6.7µM*	-3%	?	?	?	5.8µM*
COc1ccc(NC(=O)CCc2nc(C3=CCN(Cc4cccc(C)c4)CC3)no2)c(OC)c1	-16%	.	.	.	.	.
O=C(NNc1c(F)c(F)cc(F)c1F)c1cc2ccccc2oc1=O	?	22%	3.2µM*	3%	?	?
Nc1nc2c(ncn2[C@@H]2O[C@H](CO)[C@@H](O)[C@@H]2O)c(=[SH+])[nH]1.O=[N+]([O-])c1ccc(O)[c]([Hg])c1	.	-99%[9.22 µM]	.	.	.	.
SMILES	FLuc modulator	SMN2 splice up	Rab9 prom act	p53 reactivation	NPC1 promoter act	ELG1 genotox
COc1ccc(-c2cc(=O)c3cc(OCC(=O)OC(C)C)ccc3o2)cc1	1.9µM*	14%	.	.	.	.
O=C(O)/C=C\c1ccc[c]([Sb])c1	.	-14%[9.22 µM]	.	.	.	.
COC(=O)c1ccccc1N	.	-13%	.	.	.	.
c1cncc(CNC2=NCCCCC2)c1	5%	-21%	2%	1%	-4%	5%
Cn1c(NN=O)nc2ccccc21	24µM*	.	-44%	?	-13%	?
O=c1[nH]c(=S)[nH]c(O)c1N=Nc1cc2c(cc1[N+](=O)[O-])OCO2	?	8%	10%	8%	-4%	0%

Source: PubChem BioAssay (National Center for Advancing Translational Sciences (NCATS))
